# High-throughput results: PubChem BioAssay, several laboratories
# Most compounds without a hit are left out; they make up all but 1% or so of the library.
# NPR2 activator: GC-B (human) receptor activation; AID 1920062; activation, % at 10 µM; actives 0.11% (n = 370,000); HEK293-GC-B cells, CNP EC30, cGMP TR-FRET; 0% at EC30 CNP, 100% saturating CNP; P20594;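 active = activation at 10 µM reaching about 35% in either raw or pattern-adjusted values, limit read from the data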
# Target sequence (P20594 whole entry, looked up): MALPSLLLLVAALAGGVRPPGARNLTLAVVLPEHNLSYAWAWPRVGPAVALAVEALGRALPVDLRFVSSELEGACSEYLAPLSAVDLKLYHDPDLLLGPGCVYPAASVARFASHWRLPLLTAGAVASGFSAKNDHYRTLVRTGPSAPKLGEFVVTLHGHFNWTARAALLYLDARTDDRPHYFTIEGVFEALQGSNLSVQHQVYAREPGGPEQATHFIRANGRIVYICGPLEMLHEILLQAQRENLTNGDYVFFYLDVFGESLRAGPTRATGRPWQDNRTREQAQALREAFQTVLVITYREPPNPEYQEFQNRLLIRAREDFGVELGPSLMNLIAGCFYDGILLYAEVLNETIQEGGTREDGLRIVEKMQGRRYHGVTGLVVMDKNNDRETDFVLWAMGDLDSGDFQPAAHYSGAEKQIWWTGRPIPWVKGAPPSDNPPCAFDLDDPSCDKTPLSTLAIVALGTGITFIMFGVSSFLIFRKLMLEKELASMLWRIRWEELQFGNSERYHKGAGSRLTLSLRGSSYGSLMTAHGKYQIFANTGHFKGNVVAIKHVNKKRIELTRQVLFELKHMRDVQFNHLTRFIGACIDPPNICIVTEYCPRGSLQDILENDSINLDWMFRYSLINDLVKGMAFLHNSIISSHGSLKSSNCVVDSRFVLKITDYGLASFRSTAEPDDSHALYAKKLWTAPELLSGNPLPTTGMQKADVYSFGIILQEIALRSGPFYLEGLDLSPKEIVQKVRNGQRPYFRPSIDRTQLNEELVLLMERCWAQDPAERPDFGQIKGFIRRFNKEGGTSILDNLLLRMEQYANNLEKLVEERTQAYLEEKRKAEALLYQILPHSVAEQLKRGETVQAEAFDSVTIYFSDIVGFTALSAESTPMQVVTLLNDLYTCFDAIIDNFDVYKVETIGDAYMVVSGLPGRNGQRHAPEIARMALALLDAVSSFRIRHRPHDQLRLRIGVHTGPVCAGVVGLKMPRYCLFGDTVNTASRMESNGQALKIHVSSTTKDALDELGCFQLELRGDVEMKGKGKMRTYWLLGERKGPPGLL
# GC-A act: GC-A (human) enzyme activation | P16066 | HEK293 GC-A cells, cGMP TR-FRET, EC30 ANP; 0% at EC30 ANP, 100% saturating ANP | activation, % at 10 µM | actives 0.14% (n = 370,000) | AID 1671463; in the data active = activation above about 40%
# HSV augment: HSV replication enhancement. HSV replication augmentation in cells, fold increase. maximum fold increase. actives 0.005% (n = 220,000). AID 1956; in the data active = maximum fold increase above about 1.5; inconclusive = no clear call, values can overlap the other calls; tested in PC3 cells
# Bfl-1 A1 inh: inhibitors of the anti-apoptotic protein A1, read as caspase activation | MEF A1-2A-BIM cells, Caspase-Glo 3/7 luminescence, 3 h; percent of clofoctol response, vehicle zero | actives 0.066% (n = 330,000) | caspase activation, % (test concentration not listed);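 active = over half of replicate activation scores above 10%, or exactly half above 10 with the replicate mean above 10; inconclusive = replicate mean below 10 yet half the replicates above 10; inactive = over half of replicates below 10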
# Efflux pump inh: inhibitors of Candida antifungal efflux pumps expressed in yeast; S. cerevisiae Candida pump triplex, Nile Red efflux; inhibition, % at 10 µM; actives 0.44% (n = 330,000); AID 485275;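 active = plate passing quality check with inhibition over a set limit, or well fluorescence over plate mean plus 4 SD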;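 note: Nile Red retained in pooled yeast measured as flow cytometry median fluorescence; 0% = buffer negative control and 100% = Enniatin B positive control; higher means more Nile Red kept so more efflux inhibition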
# TAG inh: reduces triacylglycerol accumulation in H9c2 cells; Nile Red lipid (TAG) fluorescence; cells loaded with 200 µM oleic acid; inhibition, % at 12.5 µM; actives 0.66% (n = 230,000);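 active = pattern-corrected inhibition of lipid staining of at least 50% with the nuclear-stain viability signal not falling by more than 50%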;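 note: 0% = DMSO wells and 100% = triacsin C control wells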
# Starred values were filed as active, the others as inactive; i = inactive; ? = inconclusive; . = not tested or not shown; ! = not confirmed by another sample.
SMILES,NPR2 activator,GC-A act,HSV augment,Bfl-1 A1 inh,Efflux pump inh,TAG inh
CCOc1cc2nc(-c3ccc(OC)c(OC)c3)nc(NCCCN3CCOCC3)c2cc1OC,-6,1,i,1,0,56*
NCCCn1c(C(=O)c2cc(Cl)c(N)c(Cl)c2)c2ccc(C(F)(F)F)cc2[n+]1[O-],-8,-8,.,1,0,-7
C=CCNC(=O)/C(C#N)=C/c1c(C)nn(-c2ccc(Cl)cc2)c1Cl,4,46*,i,0,0,-3
COc1ccc(-c2nc3cnccn3c2Nc2ccc(C)cc2)cc1,48*,62*,i,-2,0,-13
O=C(CSc1nnc(-c2ccccc2F)n1Cc1ccco1)Nc1ccccc1-c1ccccc1,-12,-7,.,.,.,.
O=C(OCc1cccc(Cl)c1)c1cc([N+](=O)[O-])ccc1N1CCOCC1,0,4,.,0,0,1
CCC(C)CNC(=O)c1oc(=O)c2ccccc2c1-c1ccc(C)cc1 (centres undefined),-12,-16,.,.,.,.
CC1CN(c2nc3ccccc3nc2SCC(=O)N2CCN(S(=O)(=O)c3ccc(F)cc3)CC2)CC(C)O1 (centres undefined),-7,-8,.,.,.,.
Cc1ccc2[nH]c3c(c2c1)CCCC3NC(=O)CCl (centres undefined),.,.,.,5.3*,0,.
CCCN(CC1CC1)C(=O)CSc1nnc(-c2ccncc2)n1-c1ccc(OC)cc1,-11,-1,.,.,.,.
CCOC(=O)Cc1csc(/N=C/c2c(O)n(-c3ccc(C)c(C)c3)c(=O)c3ccccc23)n1,3,0,i,22*,0,.
Oc1c(C(c2ccccc2Cl)N2CCCC2)ccc2cccnc12 (centres undefined),-2,1,i,0,0,62*
N#CC1=C(N)Oc2cc(N)ccc2C1c1cccc(Br)c1 (centres undefined),6,46*,.,0,0,.
C[C@@H]1CCCN1c1cccc2c1S(=O)(=O)N1CC[C@H](C1)O2,0,1,.,.,.,.
COc1cc(C2C(C#N)=C(N)Oc3cc(O)ccc32)cc2c1OCO2 (centres undefined),0,53*,i,0,0,6
C/C(=N\Nc1nc2ccccc2s1)c1ccc(Br)s1,-8,-2,i,0,0,.
O=C1NN(c2ccccc2)C(=O)/C1=C\c1cccc(OC(=O)c2cccs2)c1,12,41*,i,1,0,-16
Cc1cc(C)cc(N(CC(=O)NC2CCC(C)CC2)S(=O)(=O)c2ccc([N+](=O)[O-])cc2)c1 (centres undefined),-6,-1,.,.,.,.
CCN1C(=O)/C(=C2\SC(N3CCOCC3)=NC2=O)c2ccccc21,-6,-3,.,.,.,.
COC[C@H]1CCCN1c1cccc2c1S(=O)(=O)N1CC[C@@H](C1)O2,5,0,.,.,.,.
COc1ccccc1C(C[N+](=O)[O-])c1c(N)n(C)c(=O)n(C)c1=O (centres undefined),-5,3,i,0,0,52*
C[C@@]12C(=O)Nc3ccc(F)cc3C(=O)N1[C@H]1c3ccccc3OC[C@@H]1[C@@H]2c1ccccc1,.,.,.,0,0,15
CCCSc1nc(SCC(=O)NCc2ccccc2)c2c3c(sc2n1)COC(C)(C)C3,-12,-6,i,2,0,56*
COc1ccc(Cl)cc1-c1cc(C(=O)NCc2ccc(F)cc2)[nH]n1,21,43*,.,.,.,-3
COCCn1c(SCC(=O)Nc2cc(C)on2)nc2c([nH]c3ccccc32)c1=O,-2,50*,.,.,.,1
SMILES,NPR2 activator,GC-A act,HSV augment,Bfl-1 A1 inh,Efflux pump inh,TAG inh
C#CCOCCOCCOCCNc1nc(N2CCN(C(=O)CCCCCCCCCCNC(=O)[C@H]([C@@H](C)CC)n3cc(CCCCCN)nn3)CC2)nc(N2CCN(C(=O)CCCCCCCCCCNC(=O)[C@@H]([C@H](C)CC)n3cc(CCCCCN)nn3)CC2)n1,.,.,.,6.6*,0,.
COc1ccc(CCNC(=O)C2CCN(S(=O)(=O)N3CCCCC3)CC2)cc1OC,-1,-1,.,1,0,.
CCOc1cc(C2C(C(=O)c3ccc(C)cc3)=C(C(=O)OC)Nc3nnnn32)ccc1O (centres undefined),-5,0,2.1*,1,0,6
CN(C)CCCN(C(=O)c1cc2cc([N+](=O)[O-])ccc2s1)c1nc2cc3c(cc2s1)OCCO3,2,3,.,8.4*,1,45
Cc1ccc(C)c(N2CCN(S(=O)(=O)c3c(C)noc3/C=C/N(C)C)CC2)c1,-6,-6,i,0,0.8*,14
Cc1ccc(CN2CCCCC(NC(=O)c3ccc(N(C)C)cc3)C2=O)cc1 (centres undefined),-1,-1,.,.,.,.
O=C(N/N=C/c1cc(Cl)cc(Cl)c1O)c1ccncc1,-4,0,?,-1,0,65*
COC(=O)c1[nH]c2cc(OC)ccc2c1NC(=O)c1c(F)cccc1F,-1,-4,i,0,0,15
O=[N+]([O-])c1ccc(O)c(P(=O)(c2ccccc2)c2ccccc2)c1,3,3,.,1,0,.
Cc1ccccc1OCc1n(CC(=O)OC2CC(C)CCC2C(C)C)c2ccccc2[n+]1C (centres undefined),-8,-37,i,0,0,76*!
CCOC(=O)c1cc(-c2csc(COc3ccccc3Cl)n2)on1,8,63*,i,0,0,-11
Cc1ccc(S(=O)(=O)N2CCN(CCc3ccccc3)CC2)c(C)c1,4,-2,.,1,0,.
O=[N+]([O-])c1ccccc1N/N=C/c1c[nH]c2ccccc12,-19,-15,i,0,0,82*
CC(=O)Nc1cccc(Oc2ncnc3scc(-c4ccc(C)cc4)c23)c1,58*,55*,i,0,0,.
Cc1ccccc1/C=C/C(=O)c1ccc([N+](=O)[O-])o1,-6,5,.,11*,0,.
C=CCN1C(=O)[C@H](CC(=O)NCc2ccccc2)[C@@]2(C(=O)OCC)CCCC=C12,2,-1,.,.,.,.
COC(=O)c1cccc(N2C(=O)C[C@](Sc3ccc(OC)cc3)(C(=O)N3CCOCC3)[C@H]2c2ccc(OC)cc2)c1,-16,-21,.,.,.,.
Cc1ccnc(N/C=C(/NC(=O)c2ccccc2)C(=O)N/N=C\c2ccc(Cl)cc2)n1,3,52*,i,1,0,-4
COC(=O)CSc1nc(N)c2c3c(sc2n1)CCCC3,-10,1,i,1,0,.
COc1cc(CNC2CCCCCCC2)ccc1OCC(N)=O,0,-5,.,1,0,.
COc1ccc(COc2cc(-c3cccc(OC)c3)nc3ccc(N)cc23)cc1,53*,56*,i,1,0,23
O=C(COc1ccc(/C=N/NC(=O)c2cc3ccccc3o2)cc1Br)Nc1ccccc1,-2,2,i,27*,0,.
